Data reported in the supplement of paper PMC13380429.
Values without a mark were called inactive.

What follows are molecules tested on Vero E6 infected with SARS-CoV-2 (assay: inhibition of SARS-CoV-2 cytopathic effect; higher = more antiviral protection, active = above 15). Conditions: 10000 nM; 48 h.
CC1=CC(=O)c2ccccc2C1=O [menadione] was tested, and the “inhibition of SARS-CoV-2 cytopathic effect” value (shortened to “inhibition”) was -2.15%.
With O=[N+]([O-])c1c(Nc2cc(F)cc(Cl)c2)ccc2nonc12 the “inhibition” value was 2.66%.
For Cc1ccc2cc(-c3c(C)ccc(C(=O)c4c(-c5ccccc5)n(C)n(-c5ccccc5)c4=O)c3N)ccc2n1, the “inhibition” value was 43.4% (active).
For CCCCS(=O)(=O)N[C@@H](Cc1ccc(OCCCCC2CCNCC2)cc1)C(=O)O [tirofiban], the “inhibition” value was 2.44%.
With CCCCCNCC(N)=O [milacemide] the “inhibition” value was -0.4%.
